This is an account of results in ChEMBL document CHEMBL2218924, “A broad activity screen in support of a chemogenomic map for kinase signalling research and drug discovery” (Biochem J, 2013).

Test [1] addresses T1, CDK3/cyclin E (Homo sapiens) (UniProt P24864+O96020+Q00526). Particulars: at 1 µM.
In test [2] the target is T1, CDK3/cyclin E (Homo sapiens). Particulars: at 10 µM.
The target of test [3] is T2, Cyclin-dependent kinase 5/CDK5 activator 1 (Homo sapiens) (UniProt Q00535+Q15078). Particulars: at 1 µM.
T2 sequence (Q00535 whole entry): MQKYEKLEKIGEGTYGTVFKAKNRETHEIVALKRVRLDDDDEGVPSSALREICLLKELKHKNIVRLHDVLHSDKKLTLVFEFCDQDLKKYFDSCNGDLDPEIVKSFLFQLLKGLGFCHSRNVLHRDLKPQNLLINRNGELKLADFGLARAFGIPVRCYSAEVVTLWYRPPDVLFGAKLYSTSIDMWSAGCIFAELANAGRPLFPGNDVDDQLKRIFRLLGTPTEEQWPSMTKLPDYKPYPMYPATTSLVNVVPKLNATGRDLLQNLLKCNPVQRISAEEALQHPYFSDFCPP
T2 sequence (Q15078 99-307 partner limits assumed): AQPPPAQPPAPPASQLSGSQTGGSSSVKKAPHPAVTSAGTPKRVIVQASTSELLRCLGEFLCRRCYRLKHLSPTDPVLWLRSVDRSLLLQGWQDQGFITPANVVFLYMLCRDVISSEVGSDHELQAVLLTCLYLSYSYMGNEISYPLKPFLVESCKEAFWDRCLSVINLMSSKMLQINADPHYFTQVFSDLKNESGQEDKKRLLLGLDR
Test [4] concerns the target T2, Cyclin-dependent kinase 5/CDK5 activator 1 (Homo sapiens). Particulars: at 10 µM.
The target is the same in test [5]. Particulars: at 1 µM. The source holds these as a separate data set.
Test [6] has the same target. Particulars: at 10 µM. This is another data set of the same source.
The target of test [7] is T3, CDK6/cyclin D3 (Homo sapiens) (UniProt P30281+Q00534). Particulars: at 1 µM.
The target in test [8] is T3, CDK6/cyclin D3 (Homo sapiens). Particulars: at 10 µM.
In test [9] the target is T4, Cyclin-dependent kinase 7/ cyclin H (Homo sapiens) (UniProt P51946+P50613). Particulars: at 1 µM.
For test [10], the target named is T4, Cyclin-dependent kinase 7/ cyclin H (Homo sapiens). Particulars: at 10 µM.
The target in test [11] is T5, CDK9/cyclin T1 (Homo sapiens) (UniProt O60563+P50750). Particulars: at 1 µM.
In test [12] the target is T5, CDK9/cyclin T1 (Homo sapiens). Particulars: at 10 µM.
Test [13] concerns the target T6, Serine/threonine-protein kinase Chk1 (Homo sapiens) (UniProt O14757).
T6 sequence (whole entry): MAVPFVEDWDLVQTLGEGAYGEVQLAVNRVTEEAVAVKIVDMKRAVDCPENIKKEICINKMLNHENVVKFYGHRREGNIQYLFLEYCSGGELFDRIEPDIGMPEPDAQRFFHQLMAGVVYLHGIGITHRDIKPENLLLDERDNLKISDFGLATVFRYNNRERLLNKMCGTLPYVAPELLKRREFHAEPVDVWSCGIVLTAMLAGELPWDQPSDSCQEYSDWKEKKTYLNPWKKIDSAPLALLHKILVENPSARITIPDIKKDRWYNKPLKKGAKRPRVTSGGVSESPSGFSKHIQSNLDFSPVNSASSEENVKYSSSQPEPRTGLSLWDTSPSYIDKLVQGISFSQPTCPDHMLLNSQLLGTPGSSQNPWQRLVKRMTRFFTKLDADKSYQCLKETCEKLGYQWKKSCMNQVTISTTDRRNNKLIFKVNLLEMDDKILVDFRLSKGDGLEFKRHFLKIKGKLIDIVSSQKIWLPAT
Particulars: at 1 µM.

Test [14] has as its target T6, Serine/threonine-protein kinase Chk1 (Homo sapiens). Particulars: at 10 µM.
Test [15] has as its target Serine/threonine-protein kinase Chk2 (Homo sapiens) (UniProt O96017). Particulars: at 1 µM.
Test [16] shares this target. Particulars: at 10 µM.
Test [17] deals with Casein kinase I isoform gamma-1 (Homo sapiens) (UniProt Q9HCP0). Particulars: at 1 µM.
Chain of Casein kinase I isoform gamma-1 (Homo sapiens) (Q9HCP0 whole entry, looked up, canonical isoform): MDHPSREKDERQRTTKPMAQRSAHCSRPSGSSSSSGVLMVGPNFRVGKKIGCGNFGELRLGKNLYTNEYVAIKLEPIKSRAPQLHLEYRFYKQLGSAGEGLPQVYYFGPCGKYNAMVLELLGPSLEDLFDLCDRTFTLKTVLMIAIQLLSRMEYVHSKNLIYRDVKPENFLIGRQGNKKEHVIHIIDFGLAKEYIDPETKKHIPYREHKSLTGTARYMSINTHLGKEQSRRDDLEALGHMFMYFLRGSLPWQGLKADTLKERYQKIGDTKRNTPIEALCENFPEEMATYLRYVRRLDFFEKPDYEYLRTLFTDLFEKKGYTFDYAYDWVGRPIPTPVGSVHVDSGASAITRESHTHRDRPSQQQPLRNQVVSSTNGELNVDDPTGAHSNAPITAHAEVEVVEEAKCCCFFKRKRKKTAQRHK
Test [18] has the same target. Particulars: at 10 µM.
For test [19], the target named is Casein kinase I isoform delta (Homo sapiens) (UniProt P48730). Particulars: at 1 µM.
Chain of Casein kinase I isoform delta (Homo sapiens) (P48730 whole entry, looked up, canonical isoform): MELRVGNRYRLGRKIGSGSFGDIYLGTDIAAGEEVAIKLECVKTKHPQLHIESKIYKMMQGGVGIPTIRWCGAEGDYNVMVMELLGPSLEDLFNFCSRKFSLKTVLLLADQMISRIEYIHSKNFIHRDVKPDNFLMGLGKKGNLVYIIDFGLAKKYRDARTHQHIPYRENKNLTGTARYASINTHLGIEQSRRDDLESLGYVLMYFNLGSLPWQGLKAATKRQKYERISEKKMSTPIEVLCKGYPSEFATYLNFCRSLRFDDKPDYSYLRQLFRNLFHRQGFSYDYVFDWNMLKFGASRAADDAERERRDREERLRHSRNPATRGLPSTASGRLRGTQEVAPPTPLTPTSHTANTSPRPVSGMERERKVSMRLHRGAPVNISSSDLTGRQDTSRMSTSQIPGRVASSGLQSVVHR
Test [20] shares this target. Particulars: at 10 µM.

T1 sequence (O96020 whole entry, looked up): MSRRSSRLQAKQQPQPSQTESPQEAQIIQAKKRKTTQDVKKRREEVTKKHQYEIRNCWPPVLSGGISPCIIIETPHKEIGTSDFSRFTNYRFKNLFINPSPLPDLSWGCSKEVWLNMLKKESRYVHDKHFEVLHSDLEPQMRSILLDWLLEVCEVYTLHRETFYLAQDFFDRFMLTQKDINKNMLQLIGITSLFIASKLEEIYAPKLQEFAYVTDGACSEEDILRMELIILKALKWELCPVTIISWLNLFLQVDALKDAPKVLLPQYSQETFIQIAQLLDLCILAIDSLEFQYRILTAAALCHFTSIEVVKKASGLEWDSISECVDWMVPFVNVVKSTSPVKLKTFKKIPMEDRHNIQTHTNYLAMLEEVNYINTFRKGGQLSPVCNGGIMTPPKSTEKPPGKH
T1 sequence (P24864 whole entry, looked up): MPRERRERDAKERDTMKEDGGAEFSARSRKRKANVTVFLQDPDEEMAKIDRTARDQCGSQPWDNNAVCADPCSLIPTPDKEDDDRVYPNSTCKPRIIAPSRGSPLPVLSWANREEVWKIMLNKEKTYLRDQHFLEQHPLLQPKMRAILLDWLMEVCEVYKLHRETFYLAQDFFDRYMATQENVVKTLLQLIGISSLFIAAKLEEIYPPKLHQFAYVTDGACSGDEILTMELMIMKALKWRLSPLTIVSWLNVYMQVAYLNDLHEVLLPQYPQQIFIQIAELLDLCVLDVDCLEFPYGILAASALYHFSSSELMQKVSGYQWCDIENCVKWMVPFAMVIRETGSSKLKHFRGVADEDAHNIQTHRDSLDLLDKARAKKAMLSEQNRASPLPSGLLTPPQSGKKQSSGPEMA
T1 sequence (Q00526 whole entry, looked up): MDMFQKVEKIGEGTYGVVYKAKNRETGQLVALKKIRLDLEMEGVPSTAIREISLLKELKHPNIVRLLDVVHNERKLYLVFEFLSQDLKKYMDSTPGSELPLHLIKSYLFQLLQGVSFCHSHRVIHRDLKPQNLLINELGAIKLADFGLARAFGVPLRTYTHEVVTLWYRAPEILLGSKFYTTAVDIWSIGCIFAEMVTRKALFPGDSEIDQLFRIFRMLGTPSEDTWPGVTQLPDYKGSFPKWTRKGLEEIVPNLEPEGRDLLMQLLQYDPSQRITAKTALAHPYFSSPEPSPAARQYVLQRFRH
Chain of Serine/threonine-protein kinase Chk2 (Homo sapiens) (O96017 whole entry): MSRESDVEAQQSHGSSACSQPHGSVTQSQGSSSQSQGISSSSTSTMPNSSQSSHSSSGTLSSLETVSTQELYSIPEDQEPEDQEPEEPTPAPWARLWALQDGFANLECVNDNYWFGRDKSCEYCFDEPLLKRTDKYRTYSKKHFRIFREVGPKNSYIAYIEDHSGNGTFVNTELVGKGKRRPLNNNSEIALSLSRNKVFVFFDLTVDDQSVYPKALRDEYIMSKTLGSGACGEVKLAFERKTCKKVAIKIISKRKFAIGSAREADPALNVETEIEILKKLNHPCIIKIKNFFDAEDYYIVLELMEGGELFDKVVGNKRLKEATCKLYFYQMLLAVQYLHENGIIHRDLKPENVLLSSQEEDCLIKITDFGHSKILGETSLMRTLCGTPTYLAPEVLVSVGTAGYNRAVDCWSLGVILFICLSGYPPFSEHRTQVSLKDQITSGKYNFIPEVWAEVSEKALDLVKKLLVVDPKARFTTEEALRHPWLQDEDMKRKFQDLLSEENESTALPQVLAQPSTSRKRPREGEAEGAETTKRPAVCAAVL

As for `N#C/C(=C(\N)Sc1ccc(N)cc1)c1ccccc1C(F)(F)F`, the residual activity came out at 96% in test [1]; 86% in [2]; 90% in test [3]; 92% in [4]; 110% in test [5]; 100% in [6]. For the same compound, the residual activity in test [7] stood at 98%; in test [8], 88%; in test [9], 102%; in test [10], 94%; in [11] it was 81%; in [12] it was 96%. Besides, the residual activity in [13] was determined as 90%; in test [14] it was 86%; in [15], 94%; in test [16], 81%; in test [17], 103%; in [18], 87%. Besides, the residual activity in test [19] was determined as 87%; in test [20], 82%.

Consider `Cc1ccc(S(=O)(=O)/C=C/C#N)cc1`, for which the residual activity in test [1] is 93%; in [2] it was 96%; in [3], 102%; in test [4], 101%; in [5] it was 100%; in test [6], 80%. The residual activity in test [7] was 95%; in [8] it was 93%; in test [9] it was 101%; in [10], 90%; in test [11], 102%; in [12], 87%. The residual activity in [13] is 99%; in [14], 89%; in [15], 85%; in test [16], 78%; in test [17], 80%; in [18], 83%. In addition, the values for the residual activity in test [19] and in test [20] were 96% and 89%, respectively.

Take `O=C1Nc2ccccc2/C1=C1/Nc2ccccc2/C1=N\OCCC(O)CO` (stereo not given): the residual activity in test [1] came to 21%; in test [2], 2%; in test [3] it was 4%; in test [4], 4%; in [5], 6%; in [6], 5%. The residual activity is 16% in test [7]; 4% in test [8]; 19% in test [9]; 2% in test [10]; 12% in test [11]; 7% in test [12]. For the same compound, the residual activity in test [13] was determined as 68%; in test [14] it was 33%; in test [15], 26%; in [16], 3%; in [17] it was 102%; in test [18], 55%. The residual activity is 35% in test [19] and 9% in test [20].

As for `Ic1cccc(CSc2nnc(-c3ccncc3)o2)c1`, the residual activity in test [1] was found to be 70%; in [2] it was 57%; in [3], 5%; in test [4] it was 4%; in test [5], 8%; in [6], 3%. For the same compound, the residual activity stood at 80% in [7]; 73% in [8]; 93% in test [9]; 72% in test [10]; 75% in test [11]; 87% in test [12]. In addition, the residual activity worked out at 57% in test [13]; 49% in [14]; 72% in [15]; 65% in [16]; 101% in test [17]; 84% in [18]. Further, the residual activity in test [19] stood at 83%; in test [20] it was 75%.

For the compound `CC#CC(=O)Nc1cc2c(Nc3ccc(F)c(Cl)c3)ncnc2cn1`, the residual activity in test [1] was determined as 97%; in test [2] it was 86%; in test [3], 90%; in test [4] it was 89%; in test [5] it was 82%; in test [6] it was 103%. Moreover, the residual activity is 96% in [7]; 86% in test [8]; 82% in test [9]; 108% in test [10]; 97% in test [11]; 96% in test [12]. Further, the residual activity in [13] turned out to be 89%; in [14], 98%; in test [15], 99%; in test [16], 108%; in test [17], 89%; in test [18], 95%. Moreover, the residual activity came out at 93% in [19] and 106% in test [20].

In the case of `COc1ccc(OC)c2c(=S)c3ccccc3[nH]c12`, the residual activity was 92% in test [1]; 73% in test [2]; 97% in test [3]; 58% in test [4]; 105% in [5]; 67% in test [6]. For the same compound, the residual activity in test [7] stood at 90%; in [8], 85%; in [9] it was 123%; in [10] it was 87%; in test [11], 95%; in test [12], 83%. Besides, the residual activity is 108% in test [13]; 88% in test [14]; 106% in test [15]; 68% in [16]; 99% in [17]; 77% in test [18]. The residual activity was found to be 101% in [19] and 74% in test [20].

As for `O=C1NC(=O)c2c1c1c3ccccc3[nH]c1c1[nH]c3cc(Br)ccc3c21`, the residual activity in [1] is 88%; in test [2], 77%; in [3], 55%; in test [4], 62%; in [5] it was 83%; in test [6], 68%. Further, the residual activity in test [7] turned out to be 87%; in [8] it was 58%; in test [9], 99%; in test [10], 94%; in test [11] it was 82%; in test [12], 76%. Besides, the residual activity in test [13] amounted to 77%; in [14] it was 47%; in test [15], 33%; in test [16] it was 30%; in test [17] it was 104%; in test [18] it was 88%. Also, the residual activity in test [19] turned out to be 92%; in [20], 90%.
